Laboratory results: PubChem BioAssay (Tox21)
Records with an inconclusive call do not appear. Calls of active or inactive are those of the source. Unless noted, calls come from the whole dose curve.

What was measured:
[1] = Nuclear factor erythroid 2-related factor 2/antioxidant responsive element (Nrf2/ARE) small molecule agonists: qHTS cell viability counter screen in human keratinocytes (AID 1919968; active = well fitted curve in the direction sought with a large enough effect in the repeat runs; an effect the other way counts as inactive or inconclusive; note: nearly all actives have a fitted effect of over 55% in size)
Method in brief: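 Measured as CellTiter-Fluor fluorescence, this readout tracks cytotoxicity in the same wells as the ARE-luciferase screen. HaCaT reporter cells (1,500/well) received compounds after a 5 h pre-incubation and were exposed for 23 h.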

[2] = Nuclear factor erythroid 2-related factor 2/antioxidant responsive element (Nrf2/ARE) small molecule agonists: luciferase reporter gene qHTS assay in human keratinocytes (AID 1919969); note: nearly all actives have a fitted effect of over 35% in size; note: potency is the fitted concentration of half-maximal effect
[3] = molecular target: Gonadotropin-releasing hormone receptor (Homo sapiens) (UniProt P30968); assay: Human gonadotropin-releasing hormone receptor (GnRHR) small molecule agonists, calcium flux assay in GnRHR-HEK293 cells (AID 1920063); note: nearly all actives have a fitted effect of over 35% in size
Method in brief: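 Fluorescence kinetics (480 nm excitation, 540 nm emission; 3 min, 1 s steps) report calcium mobilisation in human GnRHR-HEK293 cells in agonist mode. Dye incubation: 1 h, 37 C.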

[4] = molecular target: KiSS-1 receptor (Homo sapiens) (UniProt Q969F8); assay: Human kisspeptin (KISS1R) small molecule agonists, calcium flux assay in KISS1R-HEK293 cells (AID 1920064; active = well fitted curve in the direction sought with a large enough effect in the repeat runs; an effect the other way counts as inactive or inconclusive)
Method in brief: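 Measures KISS1R agonism through calcium-sensitive dye fluorescence in stably transfected HEK293 cells, read for 3 min after pin-tool compound delivery; 15-point titrations in triplicate.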

[5] = G protein-coupled receptor (GPCR) small molecule agonists, calcium flux assay: HEK293 wild type cell line counter screen (AID 1920065)
Method in brief: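 Readout: fluorescence at 480 nm excitation/540 nm emission, sampled at 1 s intervals for 3 min. Cells had been cultured 18 h, then dye-loaded 1 h at 37 C before compound or ATP addition.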

[6] = p53 small molecule agonists, cell-based qHTS assay with human liver microsomes: qHTS cell viability counter screen (AID 1963579); note: nearly all actives have a fitted effect of over 45% in size
Method in brief: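 Metabolically activated exposure: compounds, human liver microsomes and NADPH (0.5 mg/mL final apiece) were added to p53RE-bla cells seeded 5 h earlier, left 16 h at 37 C, and then assessed for viability by CellTiter-Glo luminescence.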

[7] = p53 small molecule agonists, cell-based qHTS assay with rat liver microsomes: qHTS cell viability counter screen (AID 1963580); note: nearly all actives have a fitted effect of over 45% in size
Method in brief: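 Viability is assessed in parallel with the p53 reporter read: HCT-116 p53RE-bla cells receive compounds plus rat microsomes and NADPH (0.5 mg/mL final apiece), incubate 16 h at 37 C, and then CellTiter-Glo luminescence is recorded.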

[8] = p53 small molecule agonists, cell-based qHTS assay: qHTS cell viability counter screen (AID 1963581); note: nearly all actives have a fitted effect of over 45% in size
Method in brief: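 In the same plates used for the p53 bla reporter, HCT-116 cells given compounds for 16 h at 37 C received CellTiter-Glo; luminescence was recorded 30 min later at room temperature.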

[9] = molecular target: 5-hydroxytryptamine receptor 2A (Homo sapiens) (UniProt P28223); assay: 5-hydroxytryptamine receptor 2A (HTR2A) small molecule antagonists, cell-based qHTS assay (AID 1963586); note: nearly all actives have a fitted effect of over 45% in size
Method in brief: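 Antagonist-mode intracellular calcium assay: DOI (4 nM) added after 5 min compound pre-incubation at room temperature to dye-loaded HTR2A-CHO cells. Fluorescence followed for 3 min, sampled every second.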

[10] = molecular target: 5-hydroxytryptamine receptor 2A (Homo sapiens) (UniProt P28223); assay: 5-hydroxytryptamine receptor 2A (HTR2A) small molecule agonists, cell-based qHTS assay (AID 1963587); note: nearly all actives have a fitted effect of over 30% in size
Method in brief: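 CHO cells stably expressing human HTR2A, plated 18 h, loaded with calcium dye 1 h at 37 C. Agonist mode: compounds added and intracellular calcium fluorescence recorded kinetically for 2 min at 1 sec intervals.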

[11] = molecular target: Muscarinic acetylcholine receptor M1 (Homo sapiens) (UniProt P11229); assay: Cholinergic receptor muscarinic 1 (CHRM1) small molecule antagonists, cell-based qHTS assay (AID 1963588); note: nearly all actives have a fitted effect of over 40% in size; note: potency is the fitted concentration of half-maximal effect
Method in brief: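 CHRM1-CHO calcium-flux assay, antagonist mode. Cells were seeded 18 h, dye-loaded 1 h at 37 C and given compound for 5 min at RT, then acetylcholine was added at 50nM. FDSS fluorescence was read 3 min; 15 concentrations, three runs.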

[12] = molecular target: Muscarinic acetylcholine receptor M1 (Homo sapiens) (UniProt P11229); assay: Cholinergic receptor muscarinic 1 (CHRM1) small molecule agonists, cell-based qHTS assay (AID 1963589); note: nearly all actives have a fitted effect of over 35% in size
Method in brief: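 Each compound was tested at 15 concentrations across three independent runs on dye-loaded CHO cells stably expressing human CHRM1, reading intracellular calcium fluorescence kinetically at 1 sec intervals.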

[13] = cAMP Responsive Elements (CRE) small molecule agonists, cell-based qHTS assay (AID 1963590)
Method in brief: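 Cell line: CRE-bla HEK 293T; medium DMEM/10% dialyzed FBS/0.1 mM NEAA/1 mM pyruvate/25 mM HEPES; 3 h compound exposure; beta-lactamase FRET readout after 2 h substrate loading at RT.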

[14] = cAMP Responsive Elements (CRE) small molecule antagonists, cell-based qHTS assay (AID 1963591; active = well fitted inhibition curve with a large enough effect in the signal ratio in the repeat runs, not every such curve was filed as active; the % refers to the signal ratio)
Method in brief: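 Inhibition of NKH477-driven (0.25 uM final) CRE-beta-lactamase signal in HEK293T cells, 3 h compound exposure at 37 °C, detected by FRET substrate fluorescence.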

[15] = molecular target: Beta-2 adrenergic receptor (Homo sapiens) (UniProt P07550); assay: Adrenergic beta2 receptor (ADRB2) small molecule antagonists, cell-based qHTS assay (AID 1963592); note: series mostly up to about 92 µM; nearly all actives have a fitted effect of over 50% in size
Method in brief: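 Cells (CHO, stable ADRB2 overexpression) incubated 18-20hr at 37C; compounds added from DMSO; agonist mix (1nM isoproterenol, 100uM IBMX, 25uM Ro-20-1724) added; 0.5hr RT; d2-cAMP and anti-cAMP-cryptate added; 1hr RT; 665/615 nm read.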

[16] = molecular target: Beta-2 adrenergic receptor (Homo sapiens) (UniProt P07550); assay: Adrenergic beta2 receptor (ADRB2) small molecule agonists, cell-based qHTS assay (AID 1963593);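 note: CHO cells stably overexpressing human ADRB2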
Method in brief: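 CHO cells stably over-expressing ADRB2 were plated overnight at 37C, then dosed with compounds plus a stimulation mix containing 100uM IBMX and 25uM Ro-20-1724 for 0.5hr at room temperature. cAMP was measured by HTRF competition, 1hr.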

[17] = molecular target: D(2) dopamine receptor (Homo sapiens) (UniProt P14416); assay: Dopamine D2 receptor (DRD2) small molecule agonists, cell-based qHTS assay (AID 1963594); note: nearly all actives have a fitted effect of over 35% in size
Method in brief: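 HEK293 cells stably expressing human DRD2, pre-treated with PDE inhibitor Ro20-1724 (0.1 mM final) and compound 10 min at room temperature, then stimulated with NKH477 (200nM […]) for 30 min. cAMP read by HTRF (665/620 nm).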

[18] = molecular target: D(2) dopamine receptor (Homo sapiens) (UniProt P14416); assay: Dopamine D2 receptor (DRD2) small molecule antagonists, cell-based qHTS assay (AID 1963595; active = well fitted inhibition curve with a large enough effect in the signal ratio in the repeat runs, with a control signal flat; the % refers to the signal ratio)
Method in brief: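 In this cell-based antagonist screen, compounds act for 10 min at room temperature before a 30 min challenge with 12 nM quinpirole and 200 nM NKH477. cAMP is quantified by HTRF competition in DRD2-HEK293 cells containing 0.1 mM Ro20-1724.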

[19] = p53 small molecule agonists, cell-based qHTS assay with rat liver microsomes (AID 1963578)
Method in brief: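 Agonist mode in p53RE-bla reporter cells, with compounds co-incubated 16 h at 37 C alongside 0.5 mg/mL rat liver microsomes and 0.5 mg/mL NADPH (final), followed by a 2 h LiveBLAzer detection step.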

[20] = p53 small molecule agonists, cell-based qHTS assay (AID 1963582; active = well fitted activation curve with a large enough effect in the signal ratio in the repeat runs, not every such curve was filed as active; the % refers to the signal ratio; note: potency is the fitted concentration of half-maximal effect)
Method in brief: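 Compounds are pin-transferred in DMSO onto p53RE-bla cells and incubated 16 h at 37 C. The B/G FRET beta-lactamase substrate is then applied for 2 h at RT and fluorescence recorded.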
% is set by controls: 0 for no effect and ±100 for the full control effect.

Sequence of Beta-2 adrenergic receptor (Homo sapiens) (P07550 whole entry, looked up): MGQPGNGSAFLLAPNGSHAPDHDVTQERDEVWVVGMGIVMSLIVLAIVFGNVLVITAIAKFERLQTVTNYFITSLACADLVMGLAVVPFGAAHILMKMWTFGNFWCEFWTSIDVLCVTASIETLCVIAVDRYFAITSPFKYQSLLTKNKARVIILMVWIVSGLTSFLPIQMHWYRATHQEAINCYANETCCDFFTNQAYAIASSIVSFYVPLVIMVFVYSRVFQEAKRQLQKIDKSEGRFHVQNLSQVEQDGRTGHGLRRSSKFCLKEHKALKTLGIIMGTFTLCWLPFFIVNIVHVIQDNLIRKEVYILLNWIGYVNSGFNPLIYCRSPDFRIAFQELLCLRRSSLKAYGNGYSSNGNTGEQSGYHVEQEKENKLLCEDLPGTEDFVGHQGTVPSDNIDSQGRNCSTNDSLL
Sequence of KiSS-1 receptor (Homo sapiens) (Q969F8 whole entry, looked up): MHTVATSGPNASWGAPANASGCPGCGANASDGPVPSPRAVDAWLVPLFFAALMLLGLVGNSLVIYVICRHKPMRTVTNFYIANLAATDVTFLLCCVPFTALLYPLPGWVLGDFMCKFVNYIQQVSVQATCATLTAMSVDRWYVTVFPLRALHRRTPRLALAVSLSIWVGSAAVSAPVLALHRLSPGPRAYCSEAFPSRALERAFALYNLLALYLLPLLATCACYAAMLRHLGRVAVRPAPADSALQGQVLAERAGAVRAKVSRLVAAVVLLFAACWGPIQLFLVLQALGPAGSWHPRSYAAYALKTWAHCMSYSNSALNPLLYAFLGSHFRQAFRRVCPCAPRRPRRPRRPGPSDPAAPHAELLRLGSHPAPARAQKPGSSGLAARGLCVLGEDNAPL
Sequence of 5-hydroxytryptamine receptor 2A (Homo sapiens) (P28223 whole entry, looked up): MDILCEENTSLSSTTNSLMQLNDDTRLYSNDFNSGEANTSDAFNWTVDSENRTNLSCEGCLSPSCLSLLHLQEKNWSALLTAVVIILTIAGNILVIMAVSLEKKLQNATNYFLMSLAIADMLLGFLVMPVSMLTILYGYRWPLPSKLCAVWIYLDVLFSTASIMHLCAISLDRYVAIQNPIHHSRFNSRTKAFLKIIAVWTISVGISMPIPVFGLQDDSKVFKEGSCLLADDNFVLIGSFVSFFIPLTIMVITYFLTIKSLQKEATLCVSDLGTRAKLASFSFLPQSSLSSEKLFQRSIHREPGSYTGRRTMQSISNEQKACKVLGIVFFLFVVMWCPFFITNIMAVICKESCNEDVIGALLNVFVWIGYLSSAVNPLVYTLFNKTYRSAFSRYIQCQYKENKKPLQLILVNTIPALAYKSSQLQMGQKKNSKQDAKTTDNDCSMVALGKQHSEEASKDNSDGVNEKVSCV
Sequence of Muscarinic acetylcholine receptor M1 (Homo sapiens) (P11229 whole entry, looked up): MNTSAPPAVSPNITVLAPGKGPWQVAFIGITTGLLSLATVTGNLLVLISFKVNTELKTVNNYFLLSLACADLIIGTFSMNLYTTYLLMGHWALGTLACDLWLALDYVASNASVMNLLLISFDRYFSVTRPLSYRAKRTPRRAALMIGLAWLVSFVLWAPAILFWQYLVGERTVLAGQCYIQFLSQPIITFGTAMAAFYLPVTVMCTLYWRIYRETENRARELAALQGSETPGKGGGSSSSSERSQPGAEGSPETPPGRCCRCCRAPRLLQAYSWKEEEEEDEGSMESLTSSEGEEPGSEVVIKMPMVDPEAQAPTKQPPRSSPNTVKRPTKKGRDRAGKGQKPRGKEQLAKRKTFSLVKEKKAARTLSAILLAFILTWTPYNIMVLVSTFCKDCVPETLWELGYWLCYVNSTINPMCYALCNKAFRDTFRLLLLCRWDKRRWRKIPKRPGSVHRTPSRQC
Sequence of Gonadotropin-releasing hormone receptor (Homo sapiens) (P30968 whole entry, looked up): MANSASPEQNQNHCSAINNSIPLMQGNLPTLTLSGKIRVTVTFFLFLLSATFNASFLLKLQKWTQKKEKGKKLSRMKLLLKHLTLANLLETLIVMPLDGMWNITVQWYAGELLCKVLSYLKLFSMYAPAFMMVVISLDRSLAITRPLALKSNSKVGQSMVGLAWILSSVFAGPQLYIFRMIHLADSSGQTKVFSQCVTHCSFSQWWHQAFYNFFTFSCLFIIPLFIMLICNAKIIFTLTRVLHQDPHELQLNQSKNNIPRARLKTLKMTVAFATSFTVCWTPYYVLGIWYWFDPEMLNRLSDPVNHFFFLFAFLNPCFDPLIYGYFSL
Sequence of D(2) dopamine receptor (Homo sapiens) (P14416 whole entry, looked up): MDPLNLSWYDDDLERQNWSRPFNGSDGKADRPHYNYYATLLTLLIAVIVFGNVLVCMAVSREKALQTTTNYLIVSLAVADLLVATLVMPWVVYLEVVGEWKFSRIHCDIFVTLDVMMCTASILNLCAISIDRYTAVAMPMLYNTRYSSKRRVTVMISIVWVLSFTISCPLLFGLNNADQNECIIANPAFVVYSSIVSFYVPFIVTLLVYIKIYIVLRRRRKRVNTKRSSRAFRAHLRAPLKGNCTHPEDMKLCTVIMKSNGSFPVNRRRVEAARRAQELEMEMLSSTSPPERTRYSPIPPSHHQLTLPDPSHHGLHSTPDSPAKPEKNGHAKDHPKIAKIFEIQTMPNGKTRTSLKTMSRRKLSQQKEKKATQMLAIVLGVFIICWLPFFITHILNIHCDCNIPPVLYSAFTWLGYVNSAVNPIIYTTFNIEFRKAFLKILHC

S=C(S)NCCNC(=S)S
inactive: Potency [1] | Potency [2] | Potency [3] | Potency [4] | Potency [5] | Potency [6] | Potency [7] | Potency [8] | Potency [9] | Potency [10] | Potency [11] | Potency [12] | Potency [13] | Potency [14] | Potency [15] | Potency [16] | Potency [17] | Potency [18]

CCS(=O)(=O)c1ccc(OC)c(C(=O)OC)c1
inactive: Potency [1] | Potency [2] | Potency [3] | Potency [4] | Potency [5] | Potency [19] | Potency [7] | Potency [8] | Potency [20] | Potency [9] | Potency [10] | Potency [11] | Potency [12] | Potency [13] | Potency [14] | Potency [15] | Potency [16] | Potency [17] | Potency [18]

C=C1CCC2CC1C2(C)C (configuration not stated)
inactive: Potency [1] | Potency [2] | Potency [3] | Potency [4] | Potency [5] | Potency [6] | Potency [7] | Potency [8] | Potency [9] | Potency [10] | Potency [11] | Potency [12] | Potency [13] | Potency [14] | Potency [15] | Potency [16] | Potency [17] | Potency [18]

CC(=O)OCC(=O)NCCCOc1cccc(CN2CCCCC2)c1
inactive: Potency [1] | Potency [2] | Potency [3] | Potency [4] | Potency [5] | Potency [6] | Potency [7] | Potency [8] | Potency [9] | Potency [10] | Potency [11] | Potency [12] | Potency [13] | Potency [14] | Potency [15]

CCCCCCCCCCCCCCCCCBr
inactive: activity change, negative = cytotoxicity [1] 2.19% [at 19 µM] | activity, positive = activation [2] -1.2% [at 19 µM] | activity change [3] 0.321% [at 11.8 µM, hits give high values] | activation [4] 0.212% [at 15.8 µM] | activation [5] -0.0398% [at 11.8 µM] | activity change, negative = cytotoxicity [6] 5.38% [at 13.5 µM] | activity change, negative = cytotoxicity [7] 0.54% [at 13.5 µM] | activity change, negative = cytotoxicity [8] 3.13% [at 13.5 µM] | activity, negative = inhibition [9] 31.5% [at 12.7 µM] | activation [10] 0.832% [at 15.9 µM] | activity, negative = inhibition [11] 7.9% [at 12.6 µM] | activation [12] -0.0212% [at 15.8 µM] | activation [13] -0.0773% [at 19 µM] | activity change, negative = inhibition [14] -5.99% [at 18.9 µM] | activity change, negative = inhibition [15] 0.719% [at 19 µM] | activation [16] 8.09% [at 19 µM] | activation [17] -0.0433% [at 19 µM] | activity change, negative = inhibition [18] 0.232% [at 18.9 µM]

CCn1ccc(NS(=O)(=O)c2ccc(N)cc2)nc1=O
inactive: Potency [1] | Potency [2] | Potency [3] | Potency [4] | Potency [5] | Potency [19] | Potency [7] | Potency [8] | Potency [20] | Potency [10] | Potency [11] | Potency [12] | Potency [13] | Potency [14] | Potency [15] | Potency [18]

Cc1onc(-c2c(Cl)cccc2Cl)c1C(=O)Cl
inactive: Potency [1] | Potency [2] | Potency [3] | Potency [4] | Potency [5] | Potency [19] | Potency [8] | Potency [20] | Potency [12] | Potency [14] | Potency [15] | Potency [16] | Potency [17] | Potency [18]

Cc1ccccc1Br
inactive: Potency [1] | Potency [2] | Potency [3] | Potency [4] | Potency [5] | Potency [6] | Potency [7] | Potency [8] | Potency [9] | Potency [10] | Potency [11] | Potency [12] | Potency [13] | Potency [14] | Potency [15] | Potency [16] | Potency [17] | Potency [18]

O=[N+]([O-])c1cc[n+]([O-])cc1
active: Potency [2] 61.1 µM
inactive: Potency [1] | Potency [3] | Potency [4] | Potency [5] | Potency [6] | Potency [7] | Potency [8] | Potency [20] | Potency [9] | Potency [10] | Potency [12] | Potency [13] | Potency [14] | Potency [15] | Potency [16] | Potency [17]

CCNCCO
inactive: Potency [1] | Potency [2] | Potency [3] | Potency [4] | Potency [5] | Potency [6] | Potency [7] | Potency [8] | Potency [9] | Potency [10] | Potency [11] | Potency [12] | Potency [13] | Potency [14] | Potency [15] | Potency [16] | Potency [17] | Potency [18]

O=c1[nH]c2ccc(S(=O)CCN3CCC(Cc4ccc(F)cc4)CC3)cc2o1 (configuration not stated)
active: Potency [2] 61.1 µM | Potency [11] 14.9 µM
inactive: Potency [1] | Potency [3] | Potency [4] | Potency [5] | Potency [19] | Potency [7] | Potency [20] | Potency [10] | Potency [12] | Potency [15] | Potency [16]

Cc1c(C)c2c(c(C)c1OC(=O)c1cccnc1)CC[C@@](C)(CCC[C@H](C)CCC[C@H](C)CCCC(C)C)O2
inactive: Potency [1] | Potency [2] | Potency [3] | Potency [4] | Potency [5] | Potency [6] | Potency [7] | Potency [8] | Potency [9] | Potency [10] | Potency [11] | Potency [12] | Potency [13] | Potency [14] | Potency [15] | Potency [16] | Potency [17] | Potency [18]

CC1=CC=C(C(C)C)CC1
inactive: Potency [1] | Potency [2] | Potency [3] | Potency [4] | Potency [5] | Potency [6] | Potency [7] | Potency [8] | Potency [9] | Potency [10] | Potency [11] | Potency [12] | Potency [13] | Potency [14] | Potency [15] | Potency [16] | Potency [17] | Potency [18]

CCN(C)C(=O)Oc1cccc([C@H](C)N(C)C)c1
inactive: Potency [1] | Potency [2] | Potency [3] | Potency [4] | Potency [5] | Potency [6] | Potency [7] | Potency [8] | Potency [20] | Potency [9] | Potency [10] | Potency [11] | Potency [12] | Potency [13] | Potency [14] | Potency [17]

Clc1ccc2cc3ccccc3cc2c1
inactive: Potency [1] | Potency [2] | Potency [3] | Potency [4] | Potency [5] | Potency [6] | Potency [7] | Potency [8] | Potency [9] | Potency [10] | Potency [11] | Potency [12] | Potency [15] | Potency [17] | Potency [18]
active: Potency [20] 40.7 µM
